# A number with no mark means an inactive call. Results filed as inconclusive are left out. Entries that show only a call come without a potency. Calls of active or inactive are those of the source. Calls come from the whole dose curve; as a rule, active = well fitted curve in the direction sought with a large enough effect; inconclusive = small, poorly fitted or top-dose-only effect, or another doubt; inactive = no such curve, though single readings can be large; an effect the other way counts as inactive or inconclusive.
# How the values were obtained:
# [1] = target: Single-stranded DNA cytosine deaminase (Homo sapiens) (UniProt Q9GZX7); assay: Validation qHTS assay for inhibitors of Activation Induced Cytidine Deaminase (AID): AID signal (AID 1347429)
# How it was run: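 Fluorescence at 540 nm excitation and 590 nm emission reports ssDNA cytosine deamination by AID, with UDG in the same well. Compound-treated reactions ran 4 hr at room temperature with DJC20/DJC23 substrate, followed by 30 min NaOH treatment.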
# [2] = Primary qHTS for inhibitors of La Crosse Virus (LACV) - induced cell death in SH-SY5Y cells (AID 1508616);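 note: top concentration of the series differs between compounds; higher means more rescue of cells from virus-induced death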
# How it was run: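 Protection against LACV-induced cell death is scored in SH-SY5Y cells exposed to compounds and virus (0.01 MOI) for 6 days. Data normalized to virus-infected DMSO wells and virus-free DMSO wells.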
# [3] = target: Calcium and integrin-binding protein 1 (Homo sapiens) (UniProt Q99828); assay: Validation qHTS for Identification of Calcium Integrin Binding protein 1 (CIB1) Competitor (AID 1508618)
# How it was run: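 CIB1-GST (1 uM final) incubated 15 min at room temperature with compounds (up to 114 uM), then FITC-labelled alphaIIb peptide (100 nM) added. FP read (Ex 480/Em 540) after 15 min, pH 7.4 buffer containing 5 mM CaCl2.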
# [4] = Primary qHTS for small molecule stabilizers of the endoplasmic reticulum resident proteome: Secreted ER Calcium Modulated Protein (SERCaMP) assay (AID 1508630); note: potency is the fitted concentration of half-maximal effect
# How it was run: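 GLuc-SERCaMP-expressing SH-SY5Y cells, pretreated 16 h with compound, are challenged with thapsigargin to empty ER calcium stores; after 4 h, coelenterazine is added directly to the medium and luminescence is imaged.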
# [5] = target: Papain (Carica papaya) (UniProt P00784); assay: Primary qHTS assay for inhibitors of the protease papain (AID 1645873);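 note: papain turnover of Z-FR-AMC read as the AMC fluorescence gain over 10 min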; note: potency is the fitted concentration of half-maximal effect
# [6] = Cell Viability qHTS for small molecule stabilizers of the endoplasmic reticulum resident proteome (AID 1508629); details: cell viability counter-screen, 100 nM thapsigargin for final 4 h;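 note: human SH-SY5Y neuroblastoma cells carrying the GLuc-SERCaMP reporter; compound exposure about 46 h in total before the viability read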
# Papain (Carica papaya), sequence (P00784 whole entry, looked up): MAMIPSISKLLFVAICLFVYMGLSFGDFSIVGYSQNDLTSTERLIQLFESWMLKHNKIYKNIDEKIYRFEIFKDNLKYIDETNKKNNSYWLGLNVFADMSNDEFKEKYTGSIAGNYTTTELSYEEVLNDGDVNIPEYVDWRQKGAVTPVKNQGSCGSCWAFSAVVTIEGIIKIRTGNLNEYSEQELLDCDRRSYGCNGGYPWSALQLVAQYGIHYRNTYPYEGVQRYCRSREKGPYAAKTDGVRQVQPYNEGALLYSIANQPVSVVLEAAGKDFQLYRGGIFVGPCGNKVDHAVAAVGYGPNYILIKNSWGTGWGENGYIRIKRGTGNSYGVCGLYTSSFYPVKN
# Single-stranded DNA cytosine deaminase (Homo sapiens), sequence (Q9GZX7 whole entry, looked up): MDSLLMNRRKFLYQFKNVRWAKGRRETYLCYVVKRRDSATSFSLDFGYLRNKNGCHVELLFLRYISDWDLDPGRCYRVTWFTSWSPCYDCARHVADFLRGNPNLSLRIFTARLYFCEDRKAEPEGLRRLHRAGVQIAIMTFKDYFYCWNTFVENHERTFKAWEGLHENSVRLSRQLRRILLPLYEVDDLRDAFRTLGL
# Calcium and integrin-binding protein 1 (Homo sapiens), sequence (Q99828 whole entry, looked up): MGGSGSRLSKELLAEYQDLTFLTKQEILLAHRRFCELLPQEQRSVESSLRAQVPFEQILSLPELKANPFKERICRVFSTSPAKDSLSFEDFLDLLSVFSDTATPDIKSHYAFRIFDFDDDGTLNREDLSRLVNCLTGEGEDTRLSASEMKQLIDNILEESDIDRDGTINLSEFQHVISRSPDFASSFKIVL
SMILES,Potency [1],Potency [2],Potency [3],Potency [4],Potency [5],max response [6]
CC1CNCCN1S(=O)(=O)c1cccc2cnccc12 (stereo unspecified),inactive,inactive,inactive,inactive,inactive,–
COc1cc(CC(=O)O)ccc1O,inactive,inactive,inactive,inactive,inactive,–
O=C(O)C1CCNCC1,inactive,inactive,inactive,inactive,inactive,–
O=C1C2C=CC=CC2=NC(=S)N1CCN1CCC(=C(c2ccc(F)cc2)c2ccc(F)cc2)CC1 (stereo unspecified),inactive,inactive,inactive,inactive,inactive,–
COC1(C2=NCCN2)COc2ccccc2O1 (stereo unspecified),inactive,inactive,inactive,inactive,inactive,–
COc1ccccc1N1CCN(CCCCNC(=O)c2ccc3ccccc3c2)CC1,inactive,inactive,inactive,inactive,inactive,–
O=C(OCCN1CCOCC1)C1(c2ccccc2)CCCCC1,inactive,inactive,inactive,inactive,inactive,–
C=CCN1CCc2c(cc(O)c(O)c2Cl)C(c2ccccc2)C1 (stereo unspecified),inactive,inactive,inactive,inactive,inactive,–
CC(C)(CO)Cc1cc(C(C)(C)C)c(O)c(C(C)(C)C)c1,inactive,inactive,inactive,inactive,inactive,–
CN[C@H](CC(=O)O)C(=O)O,inactive,inactive,inactive,inactive,inactive,–
CC#CCOC(=O)c1c(C)nc2sc3c(c2c1N)CCC(O)C3 (stereo unspecified),inactive,inactive,inactive,inactive,inactive,–
CC(C)NC[C@H](O)COc1ccc(CC(N)=O)cc1,inactive,inactive,inactive,inactive,inactive,–
OC1(c2ccc(Cl)cc2)CCN(Cc2c[nH]c3ccccc23)CC1,inactive,inactive,inactive,inactive,inactive,–
CC(N)=O,inactive,inactive,inactive,inactive,inactive,–
NCCS(=O)O,inactive,inactive,inactive,inactive,inactive,–
O=C(O)C1CN(CCCP(=O)(O)O)CCN1 (stereo unspecified),inactive,inactive,inactive,inactive,inactive,–
CC1=C(/C=C/C(C)=C/C=C/C(C)=C\C(=O)O)C(C)(C)CCC1,inactive,inactive,inactive,inactive,inactive,–
COc1ccc2c(c1)c(CC(=O)O)c(C)n2C(=O)c1ccccc1,inactive,inactive,inactive,inactive,inactive,–
OC[C@H]1O[C@@H](n2cnc3cncnc32)[C@H](O)[C@@H]1O,inactive,inactive,inactive,inactive,inactive,–
CNC(=O)c1cc2c(cn1)[nH]c1ccccc12,inactive,inactive,inactive,inactive,25.1 µM (active),–
Nc1ncnc2c1nc(Sc1ccc(Cl)cc1)n2[C@H]1OC2COP(=O)(O)O[C@@H]2C1O (stereo partly specified),inactive,inactive,inactive,inactive,inactive,–
N[C@H](C(=O)O)[C@H](O)C(=O)O,inactive,inactive,inactive,inactive,inactive,–
NC(N)=N[C@@H](CCC(=O)O)C(=O)O,inactive,inactive,inactive,inactive,inactive,–
C[N+](C)(C)CC=O,inactive,inactive,inactive,inactive,inactive,–
Nc1ncnc2c1ncn2C1CCCO1 (stereo unspecified),inactive,inactive,inactive,inactive,inactive,–

SMILES,Potency [1],Potency [2],Potency [3],Potency [4],Potency [5],max response [6]
CC(C)(C)c1cc(/C=C(\C#N)C(N)=S)cc(C(C)(C)C)c1O,inactive,inactive,inactive,inactive,inactive,–
O=c1ccn([C@@H]2O[C@H](COP(=O)(O)OP(=O)(O)O)[C@@H](O)[C@H]2O)c(=O)[nH]1,inactive,inactive,inactive,inactive,inactive,–
NC/C=C\C(=O)O,inactive,inactive,inactive,inactive,inactive,–
CSc1nc(N)c2ncn([C@@H]3O[C@H](COP(=O)(O)OP(=O)(O)O)C(O)[C@H]3O)c2n1 (stereo partly specified),inactive,inactive,inactive,inactive,inactive,–
NC1(C(=O)O)CCCCC1,inactive,inactive,inactive,inactive,inactive,–
CC(C)C[C@H](NC(=O)[C@H](O)[C@H](N)Cc1ccccc1)C(=O)O,inactive,inactive,inactive,inactive,inactive,–
NCCCCN,inactive,inactive,inactive,–,inactive,–
N=C(N)c1ccccc1,inactive,inactive,inactive,–,inactive,–
N[C@@H](Cc1c[nH]c2ccccc12)C(=O)O,inactive,inactive,inactive,–,inactive,–
NC(=O)c1ccccc1,inactive,inactive,inactive,–,inactive,–
CCCCCCCCCC[Si](C)(C)CCC(=O)NC(Cc1ccc(C)cc1)c1ccccc1 (stereo unspecified),inactive,inactive,inactive,–,inactive,–
N=C(N)SCCN,inactive,inactive,inactive,inactive,inactive,–
O=C(O)C1=CCNCC1,inactive,inactive,inactive,–,inactive,–
O=C(O)C1=CCCN(CCON=C(c2ccccc2)c2ccccc2)C1,inactive,inactive,inactive,–,inactive,–
c1ccc(C(NCCNC(c2ccccc2)c2ccccc2)c2ccccc2)cc1,inactive,inactive,inactive,–,inactive,–
CC(=O)SC1CC2=CC(=O)CC[C@]2(C)C2CC[C@@]3(C)C(CC[C@@]34CCC(=O)O4)C12 (stereo partly specified),inactive,inactive,inactive,–,inactive,–
CCc1ccc2c(-c3cccc(Cl)c3)nc(=O)n(CC)c2n1,inactive,inactive,inactive,–,inactive,–
N[C@H]1CONC1=O,inactive,inactive,inactive,inactive,inactive,–
N[C@@H](CS(=O)O)C(=O)O,inactive,inactive,inactive,inactive,inactive,–
OC[C@H]1O[C@H](n2cnc3c(N[C@H]4CCC[C@@H]4O)ncnc32)[C@H](O)[C@@H]1O,inactive,inactive,inactive,–,inactive,–
O=c1[nH]c2cc(Cl)ccc2c(O)c1-c1ccc(Oc2ccccc2)cc1,inactive,inactive,inactive,–,inactive,–
NC1(C(=O)O)CC1,inactive,inactive,inactive,–,inactive,–
N=S(=O)(O)Cc1noc2ccccc12,inactive,inactive,inactive,–,inactive,–
O=C(O)c1cc(=O)cc(C(=O)O)[nH]1,inactive,inactive,inactive,–,inactive,–
O=C(O)/C=C/c1cnc[nH]1,inactive,inactive,inactive,–,inactive,–

SMILES,Potency [1],Potency [2],Potency [3],Potency [4],Potency [5],max response [6]
O=C(O)c1cccnc1C(=O)O,inactive,inactive,inactive,–,inactive,–
COc1ccc(-c2ccc(N)[n+](CCCC(=O)O)n2)cc1,inactive,inactive,inactive,inactive,inactive,–
CC(=O)O[C@H]1Cc2ccccc2N(C(N)=O)c2ccccc21,inactive,inactive,inactive,–,inactive,–
NC1C=CC=C(C(=O)O)C1 (stereo unspecified),inactive,inactive,inactive,–,inactive,–
CN1Cc2sccc2C(c2ccc(O)c(O)c2)C1 (stereo unspecified),inactive,inactive,inactive,–,inactive,–
O=C(O)[C@H]1NCCC[C@H]1C(=O)O,inactive,inactive,inactive,inactive,inactive,–
N=C(N)c1ccc(N)cc1,inactive,inactive,inactive,–,inactive,–
CC[C@H](NC(=O)c1c(C)c(-c2ccccc2)nc2ccccc12)c1ccccc1,inactive,inactive,inactive,–,inactive,–
N[C@H](C(=O)O)[C@H](Cc1ccccc1)C(=O)O,inactive,inactive,inactive,–,inactive,–
C=C1C[C@@]23CC[C@H]4[C@@](C)(CCC[C@@]4(C)C(=O)O)[C@@H]2CC[C@]1(O)C3,inactive,inactive,inactive,–,inactive,–
CCCOC(=O)c1c(-c2ccccc2)nc(CC)c(C(=O)SCC)c1CCC,inactive,inactive,inactive,–,inactive,–
NC(=O)CC[C@H](N)C(=O)O,inactive,inactive,inactive,–,inactive,–
Nc1ncnc2c1nc(Br)n2C1OC2COP(=O)(O)O[C@@H]2C1O (stereo partly specified),inactive,inactive,inactive,–,inactive,–
NCCNS(=O)(=O)c1cccc2c(Cl)cccc12,inactive,inactive,inactive,–,inactive,–
CN(CC[C@@H](Oc1ccc(C(F)(F)F)cc1)c1ccccc1)CC(=O)O,inactive,inactive,inactive,inactive,inactive,–
CCCN(CCc1ccccc1)C1CCc2c(O)cccc2C1 (stereo unspecified),inactive,inactive,inactive,–,inactive,–
c1ccc(C2CN3CCSC3=N2)cc1 (stereo unspecified),inactive,inactive,inactive,–,inactive,–
COc1ccccc1N1CCN(CCN(C(=O)c2ccc(F)cc2)c2ccccn2)CC1,inactive,inactive,inactive,–,inactive,–
NC(Cc1cccc(-c2ccccc2CP(=O)(O)O)c1)C(=O)O (stereo unspecified),inactive,inactive,inactive,–,inactive,–
C=CCNc1ncnc2ccc(Br)cc12,inactive,inactive,inactive,–,inactive,–
CNc1cc(NS(=O)(=O)c2ccc(N)cc2)nc(NC)n1,inactive,inactive,inactive,–,inactive,–
N#CC(=C(\N)Sc1ccccc1N)/C(C#N)=C(/N)Sc1ccccc1N,inactive,inactive,–,inactive,–,–
COc1cc(/C=C(\C#N)C(=O)c2ccc(O)c(O)c2)cc(I)c1O,inactive,inactive,–,11.2 µM (active),–,17.8%
CCCCCCCCCC(=O)NC(CN1CCOCC1)[C@H](O)c1ccccc1 (stereo partly specified),inactive,inactive,inactive,–,inactive,–
CCSC(=N)N,inactive,inactive,–,inactive,inactive,–
